Results filed as inconclusive are left out. Entries that show only a call come without a potency. The source made the active and inactive calls. Unless noted, the call rests on the fitted dose curve; in most records, active means well fitted curve in the direction sought with a large enough effect in the repeat runs; inconclusive means weak or mixed curves; inactive means no such curve, though single readings can be large; an effect the other way counts as inactive or inconclusive.
Key:
[1] = target: Acetylcholinesterase (Homo sapiens) (UniProt P22303); assay: Acetylcholinesterase (AChE) small molecule antagonists: fluorescence cell-based qHTS assay (AID 1347398; calls by dose curve; further: nearly all actives have a fitted effect of over 50% in size; further: potency means the concentration at half of the fitted maximal effect); settings: Potency: AChE activity
Acetylcholinesterase (Homo sapiens), sequence (P22303 whole entry, looked up): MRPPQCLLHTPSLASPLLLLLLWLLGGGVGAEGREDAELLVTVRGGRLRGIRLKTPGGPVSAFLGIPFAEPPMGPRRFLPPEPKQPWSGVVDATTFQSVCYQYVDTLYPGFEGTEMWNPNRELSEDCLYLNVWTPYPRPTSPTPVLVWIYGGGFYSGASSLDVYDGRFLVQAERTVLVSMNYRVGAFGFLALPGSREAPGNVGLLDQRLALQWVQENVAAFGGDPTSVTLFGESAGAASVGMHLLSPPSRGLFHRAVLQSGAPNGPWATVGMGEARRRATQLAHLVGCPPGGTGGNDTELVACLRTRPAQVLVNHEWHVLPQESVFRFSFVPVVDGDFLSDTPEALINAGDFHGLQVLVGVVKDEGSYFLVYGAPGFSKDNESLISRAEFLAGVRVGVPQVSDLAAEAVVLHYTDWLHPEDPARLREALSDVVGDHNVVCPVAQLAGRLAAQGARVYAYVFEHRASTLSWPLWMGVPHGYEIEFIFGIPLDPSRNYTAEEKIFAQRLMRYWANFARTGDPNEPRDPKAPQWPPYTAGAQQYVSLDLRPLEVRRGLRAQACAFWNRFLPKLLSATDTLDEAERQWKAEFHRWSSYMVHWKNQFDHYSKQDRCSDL
Method in brief: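 Read-out is Thiolite Green fluorescence at Ex/Em = 490/520 nm, formed by reaction with thiocholine released when cellular AChE in SH-SY5Y cells hydrolyzes acetylthiocholine. Compounds were preincubated 30 min at 37 C before substrate.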

[2] = target: Acetylcholinesterase (Homo sapiens) (UniProt P22303); assay: Acetylcholinesterase (AChE) small molecule antagonists: enzyme-based qHTS assay with human liver microsomes (AID 1347399; calls by dose curve; further: nearly all actives have a fitted effect of over 60% in size); settings: Potency: qHTS inhibition
Method in brief: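 Recombinant human AChE (50 mU/mL in the enzyme mix) and human liver microsomes (0.25 mg/mL final) were preincubated with compound and NADPH (0.25 mg/mL final) for 30 min at 37 C. Acetylthiocholine/DTNB was then added; thiocholine was read colorimetrically after 10 min at room temperature.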

[3] = target: Cytochrome P450 2C19 (Homo sapiens) (UniProt P33261); assay: Cytochrome P450 Family 2 Subfamily C Member 19 (CYP2C19) small molecule antagonists: luciferase reporter qHTS assay (AID 1671197); further: nearly all actives have a fitted effect of over 65% in size; further: potency means the concentration at half of the fitted maximal effect
Cytochrome P450 2C19 (Homo sapiens), sequence (P33261 whole entry, looked up): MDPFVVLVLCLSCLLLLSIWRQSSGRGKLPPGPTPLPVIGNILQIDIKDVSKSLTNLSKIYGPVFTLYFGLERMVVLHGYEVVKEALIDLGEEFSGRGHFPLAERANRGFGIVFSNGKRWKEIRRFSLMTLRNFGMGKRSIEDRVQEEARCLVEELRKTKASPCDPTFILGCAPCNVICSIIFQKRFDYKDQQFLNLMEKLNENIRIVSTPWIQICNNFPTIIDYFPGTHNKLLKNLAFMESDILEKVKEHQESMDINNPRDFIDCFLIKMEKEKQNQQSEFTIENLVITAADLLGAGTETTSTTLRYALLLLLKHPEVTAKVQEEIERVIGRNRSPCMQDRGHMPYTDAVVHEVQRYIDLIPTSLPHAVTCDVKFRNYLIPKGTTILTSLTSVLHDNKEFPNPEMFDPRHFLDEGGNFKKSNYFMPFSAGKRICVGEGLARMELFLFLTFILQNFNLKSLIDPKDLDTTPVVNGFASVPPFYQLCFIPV
Method in brief: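 CYP2C19 P450-Glo, 1536-well qHTS. Cpd + enzyme/proluciferin substrate 10 min RT; + NADPH regen, 37C 1 h; stop with luciferin detection reagent, 20 min RT, luminescence (RLU). Pos ctrl ketoconazole.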

[4] = target: Cytochrome P450 2C9 (Homo sapiens) (UniProt P11712); assay: Cytochrome P450 Family 2 Subfamily C Member 9 (CYP2C9) small molecule antagonists: luciferase reporter qHTS assay (AID 1671198); further: nearly all actives have a fitted effect of over 50% in size; further: potency means the concentration at half of the fitted maximal effect
Cytochrome P450 2C9 (Homo sapiens), sequence (P11712 whole entry, looked up): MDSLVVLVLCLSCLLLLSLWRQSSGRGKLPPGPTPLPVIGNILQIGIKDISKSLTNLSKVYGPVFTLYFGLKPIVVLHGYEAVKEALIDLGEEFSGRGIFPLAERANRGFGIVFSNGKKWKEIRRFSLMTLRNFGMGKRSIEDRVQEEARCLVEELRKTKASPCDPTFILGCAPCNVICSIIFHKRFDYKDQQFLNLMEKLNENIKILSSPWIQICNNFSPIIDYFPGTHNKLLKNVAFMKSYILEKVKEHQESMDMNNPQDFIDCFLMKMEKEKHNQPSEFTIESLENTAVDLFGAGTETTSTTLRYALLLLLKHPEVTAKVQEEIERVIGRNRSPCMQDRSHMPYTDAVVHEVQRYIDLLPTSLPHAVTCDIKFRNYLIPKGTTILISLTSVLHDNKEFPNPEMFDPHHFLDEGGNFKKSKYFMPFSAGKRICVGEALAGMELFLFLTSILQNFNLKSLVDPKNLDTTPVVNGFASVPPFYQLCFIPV
Method in brief: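 Enzyme-substrate mix preincubated with compound 10 min at room temperature; reaction started with NADPH regeneration solution, 1 h 37C. Luminescent luciferin product read after 20 min detection reagent.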

[5] = target: Voltage-gated inwardly rectifying potassium channel KCNH2 (Homo sapiens) (UniProt Q12809); assay: Human Ether-a-go-go-Related Gene (hERG) channel small molecule antagonists: fluorescence cell-based qHTS assay (AID 1671200); further: nearly all actives have a fitted effect of over 50% in size; further: potency means the concentration at half of the fitted maximal effect
Voltage-gated inwardly rectifying potassium channel KCNH2 (Homo sapiens), sequence (Q12809 whole entry, looked up): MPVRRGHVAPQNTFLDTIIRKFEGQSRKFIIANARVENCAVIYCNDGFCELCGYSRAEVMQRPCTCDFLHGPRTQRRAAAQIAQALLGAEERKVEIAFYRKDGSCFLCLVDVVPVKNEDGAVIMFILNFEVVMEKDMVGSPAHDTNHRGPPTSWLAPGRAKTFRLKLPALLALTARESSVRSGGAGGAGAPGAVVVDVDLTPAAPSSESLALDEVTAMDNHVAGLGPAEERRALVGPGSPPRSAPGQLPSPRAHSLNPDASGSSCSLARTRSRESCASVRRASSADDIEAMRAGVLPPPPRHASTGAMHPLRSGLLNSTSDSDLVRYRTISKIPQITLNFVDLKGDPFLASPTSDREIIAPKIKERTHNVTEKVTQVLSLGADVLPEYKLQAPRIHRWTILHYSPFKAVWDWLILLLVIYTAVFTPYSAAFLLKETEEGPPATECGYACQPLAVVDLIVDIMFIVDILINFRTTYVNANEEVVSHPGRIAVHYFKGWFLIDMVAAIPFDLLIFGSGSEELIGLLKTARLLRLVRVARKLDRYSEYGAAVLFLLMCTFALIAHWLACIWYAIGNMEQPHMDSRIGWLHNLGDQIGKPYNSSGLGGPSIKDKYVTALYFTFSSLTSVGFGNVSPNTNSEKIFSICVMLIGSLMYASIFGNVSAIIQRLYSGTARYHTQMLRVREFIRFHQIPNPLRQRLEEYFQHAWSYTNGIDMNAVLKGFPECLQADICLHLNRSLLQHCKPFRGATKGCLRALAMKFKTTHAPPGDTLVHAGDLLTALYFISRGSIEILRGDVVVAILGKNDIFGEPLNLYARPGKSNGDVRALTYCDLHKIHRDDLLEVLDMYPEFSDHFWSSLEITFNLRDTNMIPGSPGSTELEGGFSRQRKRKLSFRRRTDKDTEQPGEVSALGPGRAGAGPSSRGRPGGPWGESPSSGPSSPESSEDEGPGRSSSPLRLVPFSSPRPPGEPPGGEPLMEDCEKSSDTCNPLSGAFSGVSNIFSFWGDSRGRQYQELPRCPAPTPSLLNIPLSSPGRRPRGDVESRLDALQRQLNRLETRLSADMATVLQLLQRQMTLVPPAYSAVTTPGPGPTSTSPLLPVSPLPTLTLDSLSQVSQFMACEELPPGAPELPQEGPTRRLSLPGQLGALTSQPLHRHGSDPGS
Method in brief: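 Quantitative HTS in hERG-U2OS cells: thallium entry through the channel reports activity, read as continuous 480/540 nm fluorescence over 2 min after stimulus addition.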

[6] = target: Cytochrome P450 3A4 (Homo sapiens) (UniProt P08684); assay: Cytochrome P450 Family 3 Subfamily A Member 4 (CYP3A4) small molecule antagonists: luciferase reporter qHTS assay (AID 1671201); further: nearly all actives have a fitted effect of over 50% in size; further: potency means the concentration at half of the fitted maximal effect
Cytochrome P450 3A4 (Homo sapiens), sequence (P08684 whole entry, looked up): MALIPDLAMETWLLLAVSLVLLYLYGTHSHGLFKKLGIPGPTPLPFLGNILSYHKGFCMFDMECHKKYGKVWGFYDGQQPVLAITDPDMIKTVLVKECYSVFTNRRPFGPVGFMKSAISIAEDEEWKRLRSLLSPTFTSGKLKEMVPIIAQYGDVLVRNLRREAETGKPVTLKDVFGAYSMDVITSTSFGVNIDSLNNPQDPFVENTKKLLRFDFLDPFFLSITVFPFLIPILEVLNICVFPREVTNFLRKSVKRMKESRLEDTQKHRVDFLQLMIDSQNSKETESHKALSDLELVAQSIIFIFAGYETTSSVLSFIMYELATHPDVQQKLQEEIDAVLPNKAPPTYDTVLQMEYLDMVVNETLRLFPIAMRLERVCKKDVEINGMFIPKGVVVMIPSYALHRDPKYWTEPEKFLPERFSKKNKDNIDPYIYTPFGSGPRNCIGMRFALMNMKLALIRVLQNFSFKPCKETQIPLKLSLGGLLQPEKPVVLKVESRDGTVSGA
Method in brief: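 Inhibition of CYP3A4 is measured as loss of light: the enzyme converts a proluciferin substrate to luciferin, detected luminescently. Reaction ran 1 h at room temperature with NADPH regeneration after a 10 min compound preincubation.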

[7] = target: Cytochrome P450 1A2 (Homo sapiens) (UniProt P05177); assay: Cytochrome P450 Family 1 Subfamily A Member 2 (CYP1A2) small molecule antagonists: luciferase reporter qHTS assay (AID 1671199); further: nearly all actives have a fitted effect of over 50% in size; further: potency means the concentration at half of the fitted maximal effect
Cytochrome P450 1A2 (Homo sapiens), sequence (P05177 whole entry, looked up): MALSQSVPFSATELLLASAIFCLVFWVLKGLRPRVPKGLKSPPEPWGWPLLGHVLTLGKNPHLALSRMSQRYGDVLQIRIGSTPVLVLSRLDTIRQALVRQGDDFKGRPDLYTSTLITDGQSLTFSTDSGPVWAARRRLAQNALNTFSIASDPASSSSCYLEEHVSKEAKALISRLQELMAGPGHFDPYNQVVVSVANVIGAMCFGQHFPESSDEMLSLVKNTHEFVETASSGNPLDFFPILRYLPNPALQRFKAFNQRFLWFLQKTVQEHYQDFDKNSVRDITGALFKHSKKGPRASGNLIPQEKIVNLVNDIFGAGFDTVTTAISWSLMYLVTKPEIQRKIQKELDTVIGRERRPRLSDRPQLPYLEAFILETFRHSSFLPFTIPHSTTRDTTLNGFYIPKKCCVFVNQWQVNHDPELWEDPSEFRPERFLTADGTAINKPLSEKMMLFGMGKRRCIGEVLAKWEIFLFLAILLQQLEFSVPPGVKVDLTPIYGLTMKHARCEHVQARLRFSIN
Method in brief: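 Enzymatic CYP1A2 assay, human, luminescent: 10 min compound–enzyme–substrate preincubation, 1 h NADPH-dependent turnover, 20 min detection step, room temperature throughout. Reduced light indicates lower CYP1A2 activity.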

[8] = target: Cytochrome P450 2D6 (Homo sapiens) (UniProt P10635); assay: Cytochrome P450 Family 2 Subfamily D Member 6 (CYP2D6) small molecule antagonists: luciferase reporter qHTS assay (AID 1671196)
Cytochrome P450 2D6 (Homo sapiens), sequence (P10635 whole entry, looked up): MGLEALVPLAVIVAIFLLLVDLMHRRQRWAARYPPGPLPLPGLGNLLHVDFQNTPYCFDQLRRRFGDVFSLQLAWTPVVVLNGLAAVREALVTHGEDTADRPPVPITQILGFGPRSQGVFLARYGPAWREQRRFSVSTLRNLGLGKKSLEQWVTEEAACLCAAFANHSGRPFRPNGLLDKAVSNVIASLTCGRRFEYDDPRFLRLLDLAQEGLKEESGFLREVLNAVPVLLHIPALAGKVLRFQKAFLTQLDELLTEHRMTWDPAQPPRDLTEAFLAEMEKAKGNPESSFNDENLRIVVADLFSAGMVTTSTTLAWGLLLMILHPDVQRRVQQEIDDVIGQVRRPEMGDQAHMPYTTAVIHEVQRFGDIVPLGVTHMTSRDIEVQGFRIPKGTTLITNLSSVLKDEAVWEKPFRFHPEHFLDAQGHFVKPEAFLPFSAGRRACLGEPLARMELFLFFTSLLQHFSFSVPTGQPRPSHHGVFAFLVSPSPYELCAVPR
Method in brief: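 Each well received CYP2D6 with its proluciferin substrate and chemical, sat 10 min, then got NADPH regeneration solution for 1 h at room temperature. Luminescence in RLU served as the activity measure.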

SMILES: ClCc1ccccc1CCl
- Potency [1]: inactive
- Potency [2]: inactive
- Potency [3]: inactive
- Potency [4]: inactive
- Potency [5]: inactive
- Potency [6]: inactive

SMILES: ClCc1ccc(Cl)cc1Cl
- Potency [1]: inactive
- Potency [2]: inactive
- Potency [4]: inactive
- Potency [5]: inactive
- Potency [6]: inactive

SMILES: FC(Cl)(Cl)Cl
- Potency [1]: inactive
- Potency [2]: inactive
- Potency [4]: inactive
- Potency [5]: inactive
- Potency [6]: inactive

SMILES: CCN(CC)c1c([N+](=O)[O-])cc(C(F)(F)F)c(N)c1[N+](=O)[O-]
- Potency [1]: inactive
- Potency [2]: inactive
- Potency [3]: 20 µM (active)
- Potency [7]: 0.356 µM (active)
- Potency [5]: inactive

SMILES: S=C(SSC(=S)N1CCCCC1)N1CCCCC1
- Potency [1]: 38.9 µM (active)
- Potency [2]: inactive
- Potency [3]: 6.92 µM (active)
- Potency [5]: inactive

SMILES: N#CCCC(Br)(C#N)CBr (configuration not stated)
- Potency [1]: inactive
- Potency [8]: inactive
- Potency [3]: 11.2 µM (active)
- Potency [4]: 8.94 µM (active)
- Potency [7]: 15.9 µM (active)
- Potency [5]: 27.5 µM (active)
- Potency [6]: inactive

SMILES: CC(=O)Nc1ccc2c(c1)Cc1ccccc1-2
- Potency [1]: inactive
- Potency [2]: inactive
- Potency [3]: 18.1 µM (active)
- Potency [7]: 3.22 µM (active)
- Potency [5]: inactive
- Potency [6]: 64.3 µM (active)

SMILES: BrCC(Br)c1ccccc1 (configuration not stated)
- Potency [1]: inactive
- Potency [2]: inactive
- Potency [5]: inactive
- Potency [6]: inactive

SMILES: Oc1ccc(I)cc1
- Potency [1]: inactive
- Potency [2]: inactive
- Potency [4]: 71 µM (active)
- Potency [7]: 39.9 µM (active)
- Potency [5]: inactive
- Potency [6]: inactive

SMILES: Oc1ccc(C2(c3ccc(O)cc3)CCCCC2)cc1
- Potency [1]: inactive
- Potency [2]: inactive
- Potency [3]: 37.8 µM (active)
- Potency [4]: 33.7 µM (active)
- Potency [6]: 23.9 µM (active)

SMILES: COP(N)(=S)OC
- Potency [1]: inactive
- Potency [2]: inactive
- Potency [7]: inactive
- Potency [5]: inactive

SMILES: O=c1[nH]c2ccccc2n1C1CCN(CCCC(c2ccc(F)cc2)c2ccc(F)cc2)CC1
- Potency [1]: inactive
- Potency [2]: inactive
- Potency [7]: inactive
- Potency [6]: inactive

SMILES: CC(=O)O[C@H]1CC[C@@]2(C)C(=CC[C@@H]3[C@@H]2CC[C@]2(C)C(=O)CC[C@@H]32)C1
- Potency [1]: inactive
- Potency [2]: inactive
- Potency [3]: 31.7 µM (active)
- Potency [7]: inactive
- Potency [5]: 49 µM (active)
- Potency [6]: inactive
